# Measurements as given in paper PMC7862700, “An all-to-all approach to the identification of sequence-specific readers for epigenetic DNA modifications on cytosine”.
# Tests used:
# Experiment in all cases: DAPPL (digital affinity profiling via proximity ligation, sequencing); 10 mM Tris-HCl pH 7.5, 50 mM NaCl, 1 mM DTT, 4% glycerol, room temperature, 30 min; GST-TFs on glutathione beads, 16-mer random dsDNA library, 0.1% formaldehyde crosslink after washing; high values mean tight binding
# FEV = target: T1, FEV (Homo sapiens, UniProt Q99581 1-238); conditions: protein: recombinant; tags: N-terminal GST; dsDNA, one strand shown
# T1 sequence: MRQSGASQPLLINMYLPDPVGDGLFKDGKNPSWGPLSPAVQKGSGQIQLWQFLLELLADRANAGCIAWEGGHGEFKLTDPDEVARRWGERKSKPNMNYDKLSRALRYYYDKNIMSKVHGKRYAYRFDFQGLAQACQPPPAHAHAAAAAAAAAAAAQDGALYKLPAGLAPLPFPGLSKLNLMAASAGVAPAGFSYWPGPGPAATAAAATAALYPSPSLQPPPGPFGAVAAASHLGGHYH
# Summary of the method: (§1)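 Binding signal is each hexamer's read frequency for a factor divided by its frequency in the tag-only sample. The factors were GST-fused human transcription factors from yeast, captured on glutathione beads, DNA-barcoded and pooled with that sample. Pools were incubated with 200 nmole of a random double-stranded 16-mer DNA library in Tris/NaCl/DTT/glycerol buffer at room temperature for 30 min, then washed, crosslinked with 0.1% formaldehyde, proximity-ligated with BsaI/T4 ligase (1 h, 37 °C), PCR-amplified and sequenced on an Illumina NextSeq500.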
# ETV5 = ETV5 (Homo sapiens, UniProt P41161 1-510); conditions: protein: recombinant; tags: N-terminal GST; dsDNA, one strand shown
# Summary of the method: as §1
# HSF1 = HSF1 (Homo sapiens, UniProt Q00613 1-529); conditions: protein: recombinant; tags: N-terminal GST; chain copies: 3; dsDNA, one strand shown
# Summary of the method: as §1
# SPIC = target: T2, SPIC (Homo sapiens, UniProt Q8N5J4 1-248); conditions: protein: recombinant; tags: N-terminal GST; dsDNA, one strand shown
# T2 sequence: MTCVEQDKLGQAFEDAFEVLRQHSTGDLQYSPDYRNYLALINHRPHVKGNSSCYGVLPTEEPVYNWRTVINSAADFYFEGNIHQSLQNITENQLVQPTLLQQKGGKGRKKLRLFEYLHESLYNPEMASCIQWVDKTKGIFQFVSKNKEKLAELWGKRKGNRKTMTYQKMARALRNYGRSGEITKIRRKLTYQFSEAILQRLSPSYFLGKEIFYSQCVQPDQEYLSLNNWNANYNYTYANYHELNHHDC
# Summary of the method: as §1
# ELF4 = ELF4 (Homo sapiens, UniProt Q99607 1-663); conditions: protein: recombinant; tags: N-terminal GST; dsDNA, one strand shown
# Summary of the method: as §1
# ELK4 = target: T3, ELK4 (Homo sapiens, UniProt P28324-2 1-405); conditions: protein: recombinant; tags: N-terminal GST; dsDNA, one strand shown
# T3 sequence: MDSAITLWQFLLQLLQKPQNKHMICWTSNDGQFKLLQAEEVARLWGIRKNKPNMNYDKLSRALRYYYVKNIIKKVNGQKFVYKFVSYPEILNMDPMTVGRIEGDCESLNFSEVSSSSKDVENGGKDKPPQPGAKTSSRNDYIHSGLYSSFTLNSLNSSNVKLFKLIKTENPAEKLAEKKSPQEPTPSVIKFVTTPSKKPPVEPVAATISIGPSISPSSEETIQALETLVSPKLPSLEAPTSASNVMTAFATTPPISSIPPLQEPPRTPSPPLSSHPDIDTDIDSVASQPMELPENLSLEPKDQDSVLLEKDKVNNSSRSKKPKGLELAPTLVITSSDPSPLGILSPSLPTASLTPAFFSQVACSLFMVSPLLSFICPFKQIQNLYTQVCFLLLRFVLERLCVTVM
# Summary of the method: as §1
# ETV2 = target: T4, ETV2 (Homo sapiens, UniProt O00321 1-342); conditions: protein: recombinant; tags: N-terminal GST; dsDNA, one strand shown
# T4 sequence: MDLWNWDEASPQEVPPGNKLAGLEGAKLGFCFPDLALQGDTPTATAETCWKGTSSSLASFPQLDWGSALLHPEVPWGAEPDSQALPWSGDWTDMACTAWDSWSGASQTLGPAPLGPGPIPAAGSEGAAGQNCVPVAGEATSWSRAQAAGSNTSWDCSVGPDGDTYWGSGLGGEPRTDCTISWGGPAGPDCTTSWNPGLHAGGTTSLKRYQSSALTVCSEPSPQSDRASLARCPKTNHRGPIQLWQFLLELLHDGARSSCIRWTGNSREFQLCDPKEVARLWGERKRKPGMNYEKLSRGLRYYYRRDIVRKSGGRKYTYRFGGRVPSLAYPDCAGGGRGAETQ
# Summary of the method: as §1
# ELF3 = target: T5, ELF3 (Homo sapiens, UniProt P78545 1-371); conditions: protein: recombinant; tags: N-terminal GST; dsDNA, one strand shown
# T5 sequence: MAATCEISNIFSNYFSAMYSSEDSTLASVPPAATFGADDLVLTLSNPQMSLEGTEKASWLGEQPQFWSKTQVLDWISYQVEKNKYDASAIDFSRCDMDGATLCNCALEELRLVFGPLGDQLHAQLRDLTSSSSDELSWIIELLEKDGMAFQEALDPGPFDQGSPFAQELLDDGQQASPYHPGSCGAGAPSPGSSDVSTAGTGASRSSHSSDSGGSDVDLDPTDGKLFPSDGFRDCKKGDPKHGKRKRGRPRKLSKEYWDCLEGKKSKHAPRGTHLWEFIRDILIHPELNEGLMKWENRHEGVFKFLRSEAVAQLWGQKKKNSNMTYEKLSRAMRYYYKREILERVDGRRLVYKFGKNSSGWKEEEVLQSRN
# Summary of the method: as §1
# CRX = CRX (Homo sapiens, UniProt O43186 1-299); conditions: protein: recombinant; tags: N-terminal GST; dsDNA, one strand shown
# Summary of the method: as §1
# ETV1 = ETV1 (Homo sapiens, UniProt P50549 1-477); conditions: protein: recombinant; tags: N-terminal GST; dsDNA, one strand shown
# Summary of the method: as §1
# ERF = target: T6, ERF (Homo sapiens, UniProt P50548 1-548); conditions: protein: recombinant; tags: N-terminal GST; dsDNA, one strand shown
# T6 sequence: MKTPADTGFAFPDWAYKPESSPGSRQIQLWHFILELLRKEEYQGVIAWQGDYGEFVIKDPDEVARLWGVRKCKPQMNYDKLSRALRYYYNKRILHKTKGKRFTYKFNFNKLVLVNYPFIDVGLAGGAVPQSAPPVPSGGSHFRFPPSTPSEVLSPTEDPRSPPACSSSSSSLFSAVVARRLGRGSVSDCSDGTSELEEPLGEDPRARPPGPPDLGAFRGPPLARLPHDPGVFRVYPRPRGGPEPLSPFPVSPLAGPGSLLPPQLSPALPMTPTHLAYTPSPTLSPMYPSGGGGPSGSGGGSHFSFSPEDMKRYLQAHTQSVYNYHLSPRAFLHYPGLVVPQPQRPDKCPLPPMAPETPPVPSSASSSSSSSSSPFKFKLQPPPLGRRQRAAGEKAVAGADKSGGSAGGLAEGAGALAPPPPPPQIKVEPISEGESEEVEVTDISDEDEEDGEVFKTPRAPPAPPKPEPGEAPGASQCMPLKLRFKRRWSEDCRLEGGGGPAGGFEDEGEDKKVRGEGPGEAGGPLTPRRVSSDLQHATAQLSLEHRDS
# Summary of the method: as §1
# ETV3L = target: T7, ETV3L (Homo sapiens, UniProt Q6ZN32 1-361); conditions: protein: recombinant; tags: N-terminal GST; dsDNA, one strand shown
# T7 sequence: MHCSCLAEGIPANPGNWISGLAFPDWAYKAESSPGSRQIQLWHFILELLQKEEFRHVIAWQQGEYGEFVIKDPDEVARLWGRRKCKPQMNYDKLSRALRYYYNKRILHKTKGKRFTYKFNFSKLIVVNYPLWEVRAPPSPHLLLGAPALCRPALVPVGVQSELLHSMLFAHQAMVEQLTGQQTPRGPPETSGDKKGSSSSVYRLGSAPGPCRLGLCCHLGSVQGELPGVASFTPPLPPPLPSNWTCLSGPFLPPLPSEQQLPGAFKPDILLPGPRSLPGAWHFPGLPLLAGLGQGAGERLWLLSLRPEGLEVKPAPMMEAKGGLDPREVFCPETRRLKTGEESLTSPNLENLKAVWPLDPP
# Summary of the method: as §1
# ETS2 = target: T8, ETS2 (Homo sapiens, UniProt P15036 1-469); conditions: protein: recombinant; tags: N-terminal GST; dsDNA, one strand shown
# T8 sequence: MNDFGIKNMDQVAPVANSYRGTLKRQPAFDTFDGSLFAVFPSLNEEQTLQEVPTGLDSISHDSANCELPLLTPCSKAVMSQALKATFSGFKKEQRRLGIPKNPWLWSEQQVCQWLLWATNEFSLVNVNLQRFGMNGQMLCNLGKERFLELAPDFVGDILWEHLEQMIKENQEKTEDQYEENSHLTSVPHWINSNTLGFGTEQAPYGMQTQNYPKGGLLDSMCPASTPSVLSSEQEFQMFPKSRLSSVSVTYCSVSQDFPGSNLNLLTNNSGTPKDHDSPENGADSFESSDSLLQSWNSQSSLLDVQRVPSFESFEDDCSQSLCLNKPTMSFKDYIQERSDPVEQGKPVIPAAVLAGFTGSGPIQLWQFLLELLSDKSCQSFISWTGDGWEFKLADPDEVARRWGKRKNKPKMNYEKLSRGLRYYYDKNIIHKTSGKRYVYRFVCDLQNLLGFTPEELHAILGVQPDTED
# Summary of the method: as §1
# SPDEF = target: T9, SPDEF (Homo sapiens, UniProt O95238 1-335); conditions: protein: recombinant; tags: N-terminal GST; dsDNA, one strand shown
# T9 sequence: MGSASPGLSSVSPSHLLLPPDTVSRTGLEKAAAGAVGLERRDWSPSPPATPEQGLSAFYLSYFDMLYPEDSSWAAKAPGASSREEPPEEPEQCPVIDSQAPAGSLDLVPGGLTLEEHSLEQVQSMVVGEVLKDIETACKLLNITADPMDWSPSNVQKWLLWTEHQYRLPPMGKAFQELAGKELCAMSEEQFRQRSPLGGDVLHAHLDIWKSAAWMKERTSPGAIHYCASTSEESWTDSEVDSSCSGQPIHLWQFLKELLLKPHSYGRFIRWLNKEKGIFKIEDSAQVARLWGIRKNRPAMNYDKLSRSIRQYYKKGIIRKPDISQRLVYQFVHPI
# Summary of the method: as §1
# ETV7 = target: T10, ETV7 (Homo sapiens, UniProt Q9Y603 1-341); conditions: protein: recombinant; tags: N-terminal GST; dsDNA, one strand shown
# T10 sequence: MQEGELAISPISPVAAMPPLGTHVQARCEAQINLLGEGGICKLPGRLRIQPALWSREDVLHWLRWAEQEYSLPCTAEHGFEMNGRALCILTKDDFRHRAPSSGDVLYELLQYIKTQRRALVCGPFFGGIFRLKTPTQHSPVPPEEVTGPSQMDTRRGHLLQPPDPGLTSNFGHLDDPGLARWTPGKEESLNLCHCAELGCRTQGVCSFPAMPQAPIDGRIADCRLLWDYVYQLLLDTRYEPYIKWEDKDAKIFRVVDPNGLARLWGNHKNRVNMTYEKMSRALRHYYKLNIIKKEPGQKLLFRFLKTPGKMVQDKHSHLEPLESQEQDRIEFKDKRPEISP
# Summary of the method: as §1
# ELF5 = target: T11, ELF5 (Homo sapiens, UniProt Q9UKW6-2 1-255); conditions: protein: recombinant; tags: N-terminal GST; dsDNA, one strand shown
# T11 sequence: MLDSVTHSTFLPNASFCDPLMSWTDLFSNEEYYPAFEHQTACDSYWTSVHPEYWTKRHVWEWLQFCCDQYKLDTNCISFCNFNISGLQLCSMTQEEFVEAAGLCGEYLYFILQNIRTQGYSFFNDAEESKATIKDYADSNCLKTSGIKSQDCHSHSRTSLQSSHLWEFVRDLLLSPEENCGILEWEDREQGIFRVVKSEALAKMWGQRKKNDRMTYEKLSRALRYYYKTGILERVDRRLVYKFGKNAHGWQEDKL
# Summary of the method: as §1
# ETV3 = target: T12, ETV3 (Homo sapiens, UniProt P41162-2 1-143); conditions: protein: recombinant; tags: N-terminal GST; dsDNA, one strand shown
# T12 sequence: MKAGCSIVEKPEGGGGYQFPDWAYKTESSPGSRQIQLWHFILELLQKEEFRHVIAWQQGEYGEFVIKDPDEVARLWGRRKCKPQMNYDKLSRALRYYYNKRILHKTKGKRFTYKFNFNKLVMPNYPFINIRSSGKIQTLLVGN
# Summary of the method: as §1
# ETV6 = ETV6 (Homo sapiens, UniProt P41212 1-452); conditions: protein: recombinant; tags: N-terminal GST; dsDNA, one strand shown
# Summary of the method: as §1
# ETV1, sequence (P50549 whole entry): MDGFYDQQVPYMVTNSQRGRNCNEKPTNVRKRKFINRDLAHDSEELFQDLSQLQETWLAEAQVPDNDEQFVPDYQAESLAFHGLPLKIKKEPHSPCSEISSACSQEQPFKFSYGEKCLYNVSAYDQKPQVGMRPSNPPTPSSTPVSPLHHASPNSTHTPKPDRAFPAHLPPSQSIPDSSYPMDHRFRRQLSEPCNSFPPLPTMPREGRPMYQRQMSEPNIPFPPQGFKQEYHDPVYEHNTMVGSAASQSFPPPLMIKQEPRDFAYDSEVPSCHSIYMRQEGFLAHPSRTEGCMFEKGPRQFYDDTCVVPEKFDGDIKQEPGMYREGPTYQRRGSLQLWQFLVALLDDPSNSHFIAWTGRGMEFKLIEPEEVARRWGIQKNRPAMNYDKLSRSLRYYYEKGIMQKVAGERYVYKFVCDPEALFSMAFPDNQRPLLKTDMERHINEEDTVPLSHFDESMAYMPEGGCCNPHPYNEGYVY
# ETV6, sequence (P41212 whole entry): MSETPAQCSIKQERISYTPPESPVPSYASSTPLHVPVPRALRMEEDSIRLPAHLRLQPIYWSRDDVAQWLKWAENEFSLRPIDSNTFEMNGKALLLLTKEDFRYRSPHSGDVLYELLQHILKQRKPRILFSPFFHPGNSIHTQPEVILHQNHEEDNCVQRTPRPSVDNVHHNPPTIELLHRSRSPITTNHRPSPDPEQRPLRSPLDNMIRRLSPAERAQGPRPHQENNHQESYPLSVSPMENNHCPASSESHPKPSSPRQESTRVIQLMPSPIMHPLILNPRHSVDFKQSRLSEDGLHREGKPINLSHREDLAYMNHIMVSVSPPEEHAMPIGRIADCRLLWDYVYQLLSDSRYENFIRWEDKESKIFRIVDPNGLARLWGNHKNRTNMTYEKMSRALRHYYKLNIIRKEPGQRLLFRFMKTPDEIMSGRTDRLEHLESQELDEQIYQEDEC
# ETV5, sequence (P41161 whole entry): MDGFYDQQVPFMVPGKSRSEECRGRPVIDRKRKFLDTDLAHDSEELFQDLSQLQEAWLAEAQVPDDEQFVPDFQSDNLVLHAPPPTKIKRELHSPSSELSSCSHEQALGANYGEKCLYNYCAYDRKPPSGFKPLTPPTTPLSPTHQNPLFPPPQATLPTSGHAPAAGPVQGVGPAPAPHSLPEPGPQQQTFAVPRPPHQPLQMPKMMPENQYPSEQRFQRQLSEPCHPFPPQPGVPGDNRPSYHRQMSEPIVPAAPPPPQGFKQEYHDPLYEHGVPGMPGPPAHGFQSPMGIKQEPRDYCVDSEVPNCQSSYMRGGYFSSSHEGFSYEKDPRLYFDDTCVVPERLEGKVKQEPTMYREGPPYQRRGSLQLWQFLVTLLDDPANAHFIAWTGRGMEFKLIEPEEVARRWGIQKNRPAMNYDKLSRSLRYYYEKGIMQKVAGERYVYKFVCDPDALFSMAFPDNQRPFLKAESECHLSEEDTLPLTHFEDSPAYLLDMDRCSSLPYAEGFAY
# CRX, sequence (O43186 whole entry): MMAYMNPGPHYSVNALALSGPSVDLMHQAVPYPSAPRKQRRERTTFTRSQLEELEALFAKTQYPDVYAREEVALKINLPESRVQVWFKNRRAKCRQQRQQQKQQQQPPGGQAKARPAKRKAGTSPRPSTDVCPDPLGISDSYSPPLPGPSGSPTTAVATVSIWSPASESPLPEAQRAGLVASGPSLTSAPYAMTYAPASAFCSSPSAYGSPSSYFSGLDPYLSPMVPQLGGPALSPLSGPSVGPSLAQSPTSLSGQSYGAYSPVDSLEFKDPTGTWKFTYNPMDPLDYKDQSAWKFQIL
# HSF1, sequence (Q00613 whole entry): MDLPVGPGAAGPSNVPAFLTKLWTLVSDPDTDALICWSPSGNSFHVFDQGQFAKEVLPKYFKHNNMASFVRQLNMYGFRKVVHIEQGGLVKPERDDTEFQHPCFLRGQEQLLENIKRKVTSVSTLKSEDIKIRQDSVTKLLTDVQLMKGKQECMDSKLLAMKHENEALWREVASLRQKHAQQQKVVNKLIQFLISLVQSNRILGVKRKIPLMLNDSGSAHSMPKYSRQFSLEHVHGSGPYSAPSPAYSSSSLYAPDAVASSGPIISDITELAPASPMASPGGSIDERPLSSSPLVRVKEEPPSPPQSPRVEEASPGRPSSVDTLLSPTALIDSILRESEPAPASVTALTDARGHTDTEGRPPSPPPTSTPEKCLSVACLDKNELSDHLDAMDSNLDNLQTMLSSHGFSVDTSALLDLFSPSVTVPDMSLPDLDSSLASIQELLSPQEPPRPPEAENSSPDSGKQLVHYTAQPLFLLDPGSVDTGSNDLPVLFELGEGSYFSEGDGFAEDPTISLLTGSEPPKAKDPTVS
# ELF4, sequence (Q99607 whole entry): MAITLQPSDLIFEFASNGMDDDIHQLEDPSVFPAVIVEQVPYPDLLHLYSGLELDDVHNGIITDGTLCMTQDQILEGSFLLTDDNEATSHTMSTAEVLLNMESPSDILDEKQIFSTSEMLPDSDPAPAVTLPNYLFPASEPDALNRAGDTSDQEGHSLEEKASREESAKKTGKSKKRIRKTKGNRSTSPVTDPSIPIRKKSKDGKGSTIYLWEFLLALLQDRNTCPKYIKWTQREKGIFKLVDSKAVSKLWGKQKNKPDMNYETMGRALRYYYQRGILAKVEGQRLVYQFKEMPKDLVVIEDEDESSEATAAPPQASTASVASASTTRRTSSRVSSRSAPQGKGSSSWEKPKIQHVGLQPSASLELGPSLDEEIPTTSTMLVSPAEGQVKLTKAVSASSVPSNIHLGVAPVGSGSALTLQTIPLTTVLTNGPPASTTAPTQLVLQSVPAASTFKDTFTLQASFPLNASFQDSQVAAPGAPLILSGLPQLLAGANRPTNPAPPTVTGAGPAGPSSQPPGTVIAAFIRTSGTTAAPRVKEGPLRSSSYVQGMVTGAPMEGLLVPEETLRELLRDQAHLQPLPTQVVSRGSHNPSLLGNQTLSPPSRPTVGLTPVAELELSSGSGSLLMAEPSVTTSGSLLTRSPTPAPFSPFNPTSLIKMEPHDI
sequence,measurement,setting,value
CTTGGG,binding signal,FEV,"1.23 fold enrichment (6-mer frequency, TF over GST control)"
same,binding signal,ETV5,"1.26 fold enrichment (6-mer frequency, TF over GST control)"
same,binding signal,HSF1,"1.12 fold enrichment (6-mer frequency, TF over GST control)"
same,binding signal,SPIC,"1.31 fold enrichment (6-mer frequency, TF over GST control)"
same,binding signal,ELF4,"1.21 fold enrichment (6-mer frequency, TF over GST control)"
same,binding signal,ELK4,"1.32 fold enrichment (6-mer frequency, TF over GST control)"
same,binding signal,ETV2,"1.15 fold enrichment (6-mer frequency, TF over GST control)"
same,binding signal,ELF3,"1.23 fold enrichment (6-mer frequency, TF over GST control)"
same,binding signal,CRX,"1.13 fold enrichment (6-mer frequency, TF over GST control)"
same,binding signal,ETV1,"1.38 fold enrichment (6-mer frequency, TF over GST control)"
same,binding signal,ERF,"1.47 fold enrichment (6-mer frequency, TF over GST control)"
same,binding signal,ETV3L,"1.26 fold enrichment (6-mer frequency, TF over GST control)"
same,binding signal,ETS2,"1.28 fold enrichment (6-mer frequency, TF over GST control)"
same,binding signal,SPDEF,"1.21 fold enrichment (6-mer frequency, TF over GST control)"
same,binding signal,ETV7,"1.3 fold enrichment (6-mer frequency, TF over GST control)"
same,binding signal,ELF5,"1.19 fold enrichment (6-mer frequency, TF over GST control)"
same,binding signal,ETV3,"1.26 fold enrichment (6-mer frequency, TF over GST control)"
same,binding signal,ETV6,"1.23 fold enrichment (6-mer frequency, TF over GST control)"
